Legend:
[1] = biological target: MAP/microtubule affinity-regulating kinase 3 (Homo sapiens) (UniProt P27448); settings: at 1 µM;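 also: reported values are averaged percent inhibition of MARK3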
[2] = biological target: T1, MAP/microtubule affinity-regulating kinase 4 (Homo sapiens) (UniProt Q96L34); settings: at 0.1 µM
T1 sequence (whole entry): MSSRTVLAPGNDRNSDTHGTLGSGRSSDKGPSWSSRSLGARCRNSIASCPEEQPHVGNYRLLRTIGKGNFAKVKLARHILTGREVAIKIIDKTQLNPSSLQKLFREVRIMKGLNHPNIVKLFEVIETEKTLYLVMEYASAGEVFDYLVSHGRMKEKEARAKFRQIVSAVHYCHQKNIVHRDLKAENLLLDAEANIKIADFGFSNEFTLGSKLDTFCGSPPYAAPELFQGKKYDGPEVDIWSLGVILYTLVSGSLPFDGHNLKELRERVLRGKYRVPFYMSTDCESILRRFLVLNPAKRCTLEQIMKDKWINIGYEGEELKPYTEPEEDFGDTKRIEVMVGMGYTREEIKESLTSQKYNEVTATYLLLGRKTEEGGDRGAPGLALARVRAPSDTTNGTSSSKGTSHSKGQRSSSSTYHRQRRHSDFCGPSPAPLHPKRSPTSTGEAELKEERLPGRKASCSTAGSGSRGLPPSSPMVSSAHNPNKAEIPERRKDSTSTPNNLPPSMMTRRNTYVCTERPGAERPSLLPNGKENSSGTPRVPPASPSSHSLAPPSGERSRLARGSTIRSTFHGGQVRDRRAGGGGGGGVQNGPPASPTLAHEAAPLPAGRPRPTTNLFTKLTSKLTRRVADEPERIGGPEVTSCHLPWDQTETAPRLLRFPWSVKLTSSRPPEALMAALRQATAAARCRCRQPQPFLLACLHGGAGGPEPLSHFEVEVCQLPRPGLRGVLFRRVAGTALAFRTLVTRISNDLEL

[3] = biological target: T1, MAP/microtubule affinity-regulating kinase 4 (Homo sapiens); settings: at 1 µM
[4] = biological target: Maternal embryonic leucine zipper kinase (Homo sapiens) (UniProt Q14680); settings: at 0.1 µM
[5] = biological target: Maternal embryonic leucine zipper kinase (Homo sapiens) (UniProt Q14680); settings: at 1 µM
[6] = biological target: MAP kinase-interacting serine/threonine-protein kinase 1 (Homo sapiens) (UniProt Q9BUB5); settings: at 0.1 µM
[7] = biological target: MAP kinase-interacting serine/threonine-protein kinase 1 (Homo sapiens) (UniProt Q9BUB5); settings: at 1 µM
[8] = biological target: MAP kinase-interacting serine/threonine-protein kinase 2 (Homo sapiens) (UniProt Q9HBH9); settings: at 0.1 µM
[9] = biological target: MAP kinase-interacting serine/threonine-protein kinase 2 (Homo sapiens) (UniProt Q9HBH9); settings: at 1 µM
[10] = biological target: Serine/threonine-protein kinase MARK2 (Homo sapiens) (UniProt Q7KZI7); settings: at 0.1 µM
[11] = biological target: Serine/threonine-protein kinase MARK2 (Homo sapiens) (UniProt Q7KZI7); settings: at 1 µM
[12] = biological target: PAS domain-containing serine/threonine-protein kinase (Homo sapiens) (UniProt Q96RG2); settings: at 0.1 µM
[13] = biological target: PAS domain-containing serine/threonine-protein kinase (Homo sapiens) (UniProt Q96RG2); settings: at 1 µM
[14] = biological target: Phosphorylase b kinase gamma catalytic chain, skeletal muscle/heart isoform (Homo sapiens) (UniProt Q16816); settings: at 0.1 µM
[15] = biological target: Phosphorylase b kinase gamma catalytic chain, skeletal muscle/heart isoform (Homo sapiens) (UniProt Q16816); settings: at 1 µM
[16] = biological target: T2, Phosphorylase b kinase gamma catalytic chain, liver/testis isoform (Homo sapiens) (UniProt P15735); settings: at 0.1 µM
T2 sequence (whole entry): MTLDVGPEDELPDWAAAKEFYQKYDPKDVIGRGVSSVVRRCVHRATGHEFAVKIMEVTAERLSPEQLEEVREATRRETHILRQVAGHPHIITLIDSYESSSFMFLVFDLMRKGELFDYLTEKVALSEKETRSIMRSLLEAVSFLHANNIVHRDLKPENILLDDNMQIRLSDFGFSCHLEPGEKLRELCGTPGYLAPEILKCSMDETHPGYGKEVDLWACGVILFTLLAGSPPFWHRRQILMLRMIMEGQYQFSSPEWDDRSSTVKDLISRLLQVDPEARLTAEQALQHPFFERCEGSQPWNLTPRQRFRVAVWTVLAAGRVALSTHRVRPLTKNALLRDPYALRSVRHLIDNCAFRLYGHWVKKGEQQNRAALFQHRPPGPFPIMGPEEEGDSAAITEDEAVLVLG

[17] = biological target: T2, Phosphorylase b kinase gamma catalytic chain, liver/testis isoform (Homo sapiens); settings: at 1 µM
[18] = biological target: Serine/threonine-protein kinase pim-1 (Homo sapiens) (UniProt P11309); settings: at 0.1 µM
[19] = biological target: Serine/threonine-protein kinase pim-1 (Homo sapiens) (UniProt P11309); settings: at 1 µM
[20] = biological target: Serine/threonine-protein kinase pim-2 (Homo sapiens) (UniProt Q9P1W9); settings: at 0.1 µM;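 also: reported value is the mean percent inhibition of PIM2, measured in the GSK PKIS kinase inhibitor set screen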
Sequence of Serine/threonine-protein kinase pim-2 (Homo sapiens) (Q9P1W9 whole entry, looked up): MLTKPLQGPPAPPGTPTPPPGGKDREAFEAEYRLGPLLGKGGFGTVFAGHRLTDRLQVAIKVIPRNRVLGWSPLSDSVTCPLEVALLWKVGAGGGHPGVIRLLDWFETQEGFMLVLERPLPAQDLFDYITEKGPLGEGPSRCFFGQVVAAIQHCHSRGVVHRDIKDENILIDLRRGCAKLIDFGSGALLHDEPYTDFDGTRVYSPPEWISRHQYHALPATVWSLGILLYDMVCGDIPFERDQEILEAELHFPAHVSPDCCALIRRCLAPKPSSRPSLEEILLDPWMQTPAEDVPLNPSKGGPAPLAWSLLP

Sequence of PAS domain-containing serine/threonine-protein kinase (Homo sapiens) (Q96RG2 whole entry, the tested form may be a part, canonical isoform): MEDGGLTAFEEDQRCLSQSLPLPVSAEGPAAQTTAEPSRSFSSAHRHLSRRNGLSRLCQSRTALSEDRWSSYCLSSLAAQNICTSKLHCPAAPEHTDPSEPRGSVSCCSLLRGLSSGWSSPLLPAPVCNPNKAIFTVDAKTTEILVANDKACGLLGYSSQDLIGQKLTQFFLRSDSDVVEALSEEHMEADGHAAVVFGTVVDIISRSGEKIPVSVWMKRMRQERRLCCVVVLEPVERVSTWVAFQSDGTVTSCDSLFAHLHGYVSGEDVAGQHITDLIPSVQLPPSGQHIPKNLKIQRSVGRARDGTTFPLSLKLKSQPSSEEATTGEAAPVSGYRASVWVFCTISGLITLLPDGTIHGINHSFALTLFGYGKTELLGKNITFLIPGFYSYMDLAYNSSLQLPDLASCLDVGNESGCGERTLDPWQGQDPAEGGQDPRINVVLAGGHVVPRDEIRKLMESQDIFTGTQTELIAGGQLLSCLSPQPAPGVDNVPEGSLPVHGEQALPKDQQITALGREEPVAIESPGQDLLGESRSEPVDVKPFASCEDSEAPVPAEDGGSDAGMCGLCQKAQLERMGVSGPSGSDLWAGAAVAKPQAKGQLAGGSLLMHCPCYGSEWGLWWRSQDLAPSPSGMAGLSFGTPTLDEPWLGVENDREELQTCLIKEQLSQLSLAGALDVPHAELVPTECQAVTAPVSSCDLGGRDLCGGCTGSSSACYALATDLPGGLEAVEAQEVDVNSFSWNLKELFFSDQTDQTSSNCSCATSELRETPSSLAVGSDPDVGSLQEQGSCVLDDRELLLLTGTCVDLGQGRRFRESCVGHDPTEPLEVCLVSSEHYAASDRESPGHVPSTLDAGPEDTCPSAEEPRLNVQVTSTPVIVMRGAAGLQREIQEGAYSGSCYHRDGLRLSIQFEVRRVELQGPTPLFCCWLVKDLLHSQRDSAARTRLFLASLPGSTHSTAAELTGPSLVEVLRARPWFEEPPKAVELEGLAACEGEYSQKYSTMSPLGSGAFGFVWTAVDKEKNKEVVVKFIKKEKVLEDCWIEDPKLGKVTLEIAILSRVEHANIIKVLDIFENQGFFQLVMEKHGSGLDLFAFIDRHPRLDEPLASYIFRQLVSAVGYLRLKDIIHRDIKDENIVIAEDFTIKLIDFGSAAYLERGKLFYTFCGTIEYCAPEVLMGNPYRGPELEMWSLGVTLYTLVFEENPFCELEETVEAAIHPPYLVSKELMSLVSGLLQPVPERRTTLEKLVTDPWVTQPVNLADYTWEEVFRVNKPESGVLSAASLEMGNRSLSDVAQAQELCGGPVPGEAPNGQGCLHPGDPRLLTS
Sequence of MAP kinase-interacting serine/threonine-protein kinase 2 (Homo sapiens) (Q9HBH9 whole entry, looked up): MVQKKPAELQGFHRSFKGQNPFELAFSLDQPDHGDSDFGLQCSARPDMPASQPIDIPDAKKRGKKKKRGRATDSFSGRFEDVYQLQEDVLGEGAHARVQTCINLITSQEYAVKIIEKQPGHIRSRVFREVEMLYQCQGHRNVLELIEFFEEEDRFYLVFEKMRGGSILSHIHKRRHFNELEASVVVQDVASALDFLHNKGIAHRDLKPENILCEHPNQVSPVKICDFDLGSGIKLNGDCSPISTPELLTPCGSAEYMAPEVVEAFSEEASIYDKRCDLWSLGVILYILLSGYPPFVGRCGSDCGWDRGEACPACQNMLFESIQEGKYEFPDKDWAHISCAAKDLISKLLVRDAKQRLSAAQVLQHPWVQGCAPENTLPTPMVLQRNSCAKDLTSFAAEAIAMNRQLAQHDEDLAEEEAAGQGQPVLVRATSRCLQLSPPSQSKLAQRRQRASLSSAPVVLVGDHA
Sequence of Maternal embryonic leucine zipper kinase (Homo sapiens) (Q14680 whole entry, looked up): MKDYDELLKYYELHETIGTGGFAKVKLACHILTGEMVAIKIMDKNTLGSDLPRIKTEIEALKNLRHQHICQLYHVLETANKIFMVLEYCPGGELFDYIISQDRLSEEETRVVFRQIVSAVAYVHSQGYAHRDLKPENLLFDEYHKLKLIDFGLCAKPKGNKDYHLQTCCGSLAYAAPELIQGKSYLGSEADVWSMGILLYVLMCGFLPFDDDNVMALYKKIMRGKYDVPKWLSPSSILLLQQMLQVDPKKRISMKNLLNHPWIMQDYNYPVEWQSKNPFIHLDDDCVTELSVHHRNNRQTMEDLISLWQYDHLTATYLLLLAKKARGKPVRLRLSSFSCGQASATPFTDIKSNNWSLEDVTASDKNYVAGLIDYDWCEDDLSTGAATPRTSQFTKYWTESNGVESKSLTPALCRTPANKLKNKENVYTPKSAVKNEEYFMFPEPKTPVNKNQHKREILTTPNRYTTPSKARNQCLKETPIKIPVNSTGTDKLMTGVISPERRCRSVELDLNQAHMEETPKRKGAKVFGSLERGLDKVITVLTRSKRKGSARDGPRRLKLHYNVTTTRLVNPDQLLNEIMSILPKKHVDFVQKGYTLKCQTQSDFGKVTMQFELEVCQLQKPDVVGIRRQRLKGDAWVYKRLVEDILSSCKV
Sequence of MAP/microtubule affinity-regulating kinase 3 (Homo sapiens) (P27448 whole entry, looked up): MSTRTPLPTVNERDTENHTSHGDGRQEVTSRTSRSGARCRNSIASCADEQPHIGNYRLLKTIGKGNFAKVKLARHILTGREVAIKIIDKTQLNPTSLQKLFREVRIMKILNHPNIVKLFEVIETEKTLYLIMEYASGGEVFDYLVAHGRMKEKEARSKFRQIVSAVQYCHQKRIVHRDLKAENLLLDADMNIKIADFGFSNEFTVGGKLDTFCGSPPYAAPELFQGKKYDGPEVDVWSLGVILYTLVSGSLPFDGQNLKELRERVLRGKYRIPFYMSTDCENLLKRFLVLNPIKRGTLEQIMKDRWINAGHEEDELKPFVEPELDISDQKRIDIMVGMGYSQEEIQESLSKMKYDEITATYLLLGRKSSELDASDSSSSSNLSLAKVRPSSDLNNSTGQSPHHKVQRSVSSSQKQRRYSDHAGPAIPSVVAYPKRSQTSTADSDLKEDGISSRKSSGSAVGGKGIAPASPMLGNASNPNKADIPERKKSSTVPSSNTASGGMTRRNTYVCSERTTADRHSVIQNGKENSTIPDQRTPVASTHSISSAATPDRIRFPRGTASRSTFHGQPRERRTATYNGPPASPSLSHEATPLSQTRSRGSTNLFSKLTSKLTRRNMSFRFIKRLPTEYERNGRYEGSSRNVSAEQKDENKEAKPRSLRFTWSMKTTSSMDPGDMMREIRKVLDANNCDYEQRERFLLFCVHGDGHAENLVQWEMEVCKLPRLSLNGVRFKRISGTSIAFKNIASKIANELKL
Sequence of MAP kinase-interacting serine/threonine-protein kinase 1 (Homo sapiens) (Q9BUB5 whole entry, looked up): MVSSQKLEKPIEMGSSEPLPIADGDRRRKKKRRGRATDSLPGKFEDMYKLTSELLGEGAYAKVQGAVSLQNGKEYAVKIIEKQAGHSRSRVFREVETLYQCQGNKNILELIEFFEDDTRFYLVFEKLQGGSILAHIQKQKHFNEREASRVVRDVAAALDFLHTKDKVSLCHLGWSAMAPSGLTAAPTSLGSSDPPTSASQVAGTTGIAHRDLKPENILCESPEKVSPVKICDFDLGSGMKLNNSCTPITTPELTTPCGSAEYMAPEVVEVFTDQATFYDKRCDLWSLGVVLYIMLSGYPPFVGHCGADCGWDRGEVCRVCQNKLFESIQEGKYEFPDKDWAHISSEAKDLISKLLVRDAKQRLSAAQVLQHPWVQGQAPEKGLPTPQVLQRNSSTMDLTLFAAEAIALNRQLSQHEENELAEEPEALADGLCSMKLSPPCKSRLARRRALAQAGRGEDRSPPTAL
Sequence of Serine/threonine-protein kinase pim-1 (Homo sapiens) (P11309 whole entry, looked up): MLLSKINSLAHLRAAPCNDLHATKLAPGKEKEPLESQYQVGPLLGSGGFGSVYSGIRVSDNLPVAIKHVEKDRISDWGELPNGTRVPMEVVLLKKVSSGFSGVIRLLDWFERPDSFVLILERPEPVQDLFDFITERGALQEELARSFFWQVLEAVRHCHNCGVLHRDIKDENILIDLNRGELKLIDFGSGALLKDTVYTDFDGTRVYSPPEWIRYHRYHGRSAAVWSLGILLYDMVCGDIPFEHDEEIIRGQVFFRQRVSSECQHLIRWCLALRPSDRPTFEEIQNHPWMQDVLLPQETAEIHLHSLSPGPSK
Sequence of Phosphorylase b kinase gamma catalytic chain, skeletal muscle/heart isoform (Homo sapiens) (Q16816 whole entry, looked up, canonical isoform): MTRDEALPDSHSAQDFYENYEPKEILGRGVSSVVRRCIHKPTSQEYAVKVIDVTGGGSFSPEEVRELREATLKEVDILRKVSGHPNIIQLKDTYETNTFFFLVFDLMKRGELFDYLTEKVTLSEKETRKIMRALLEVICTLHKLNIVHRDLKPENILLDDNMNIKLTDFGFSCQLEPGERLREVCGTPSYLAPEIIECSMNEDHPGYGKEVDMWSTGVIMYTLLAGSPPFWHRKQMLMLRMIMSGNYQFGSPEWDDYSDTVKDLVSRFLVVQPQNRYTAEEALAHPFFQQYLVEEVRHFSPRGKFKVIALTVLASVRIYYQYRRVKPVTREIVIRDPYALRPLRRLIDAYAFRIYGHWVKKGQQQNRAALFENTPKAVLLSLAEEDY

| SMILES | inhibition [1] | inhibition [2] | inhibition [3] | inhibition [4] | inhibition [5] | inhibition [6] | inhibition [7] | inhibition [8] | inhibition [9] | inhibition [10] | inhibition [11] | inhibition [12] | inhibition [13] | inhibition [14] | inhibition [15] | inhibition [16] | inhibition [17] | inhibition [18] | inhibition [19] | inhibition [20] |
| --- | --- | --- | --- | --- | --- | --- | --- | --- | --- | --- | --- | --- | --- | --- | --- | --- | --- | --- | --- | --- |
| CCS(=O)(=O)c1ccc(OC)c(Nc2nccc(N(C)c3ccc4c(C)n[nH]c4c3)n2)c1 | 3.79% | 2.78% | 3.51% | 3.25% | 6.92% | 3.05% | 3.58% | 0.35% | 3.48% | 0.55% | 3.54% | -0.44% | 0.34% | 6.38% | 6.76% | 6.39% | 4.62% | 1.18% | 1.44% | 0.05% |
| Nc1nccc(-c2c(-c3ccc(F)cc3)ncn2CCCN2CCOCC2)n1 | 8.72% | 1.4% | 1.82% | 9.7% | 2.83% | 2.6% | 7.69% | 1.53% | 0.94% | 3.08% | 1.26% | -0.18% | 0.84% | 5.3% | 5.42% | 3.78% | 4.82% | 1.45% | 0.82% | 0.76% |
| ON=C1CCc2cc(-c3nc(C4CCNCC4)[nH]c3-c3ccncc3)ccc21 | 3.01% | 0.47% | 1.99% | -0.02% | 1.75% | 0.86% | 3.6% | 0.66% | 0.78% | -1.2% | 2.57% | 0.03% | -0.46% | 0% | 1.5% | 0.29% | -2.23% | 1% | 0.9% | 0.25% |
| CN(C)c1cc2c(Nc3ccc4c(cnn4Cc4ccccc4)c3)ncnc2cn1 | -0.35% | 1.14% | 1.04% | 2.68% | 2.1% | 3.47% | 19.4% | 3.73% | 23% | 0.19% | 0.46% | 0.31% | -1.1% | 2.72% | 4.62% | 3.31% | 1.97% | -0.22% | 1.78% | -0.29% |
| NS(=O)(=O)c1cccc(-c2cc3ccncc3cc2OCc2ccccc2)c1 | 9.67% | 2.91% | 6.29% | 4.44% | 6.24% | 3.03% | 6.7% | 3.83% | 25.1% | 3.3% | 4.78% | 0.61% | -0.76% | 4.05% | 7.24% | 4.91% | 3.55% | 1.01% | 0.91% | 0.27% |
| COc1cccc(-n2ncc3c(N/N=C/c4ccc(S(C)(=O)=O)cc4)ncnc32)c1 | 4.26% | 1.03% | 3.52% | 3.61% | 4.85% | 23.2% | 34.2% | 16.7% | 23.9% | 0.16% | 3.41% | -0.17% | 0.02% | 2.42% | 2.63% | 1.57% | 2.21% | -0.52% | 1.73% | -3.69% |
| COc1ccc2ncnc(Nc3ccc(OCc4ccccc4)cc3)c2c1 | 3.15% | 0.07% | -0.37% | -0.28% | 2.03% | 2.24% | 7.43% | 1.39% | 11.3% | 0.5% | 0.4% | -0.03% | 2.46% | 4.44% | 4.51% | 1.92% | 2.81% | 0.17% | 0.4% | -0.18% |
| NS(=O)(=O)c1ccc(N/N=C2\C(=O)Nc3ccc(Cl)cc32)cc1 | 13.2% | 2.09% | 11.2% | 3.75% | 8.5% | 2.08% | 10.1% | 1.59% | 5.65% | 0.41% | 6.16% | 0.76% | 1.52% | 0.25% | 14.3% | 5.9% | 8.4% | 1.22% | 2.42% | -0.27% |
| C[C@@H](Oc1cc(-n2cnc3ccc(OCC4CCN(C)CC4)cc32)sc1C(N)=O)c1ccccc1C(F)(F)F | 57.6% | 8.72% | 49.9% | 0.09% | 22% | 0.35% | 1.61% | 1.1% | 4.25% | 8.53% | 43.4% | 1.41% | 2.84% | 1.57% | 7.24% | -1.2% | 10.8% | 18.7% | 68.4% | 0.26% |
| Cc1ccc(C(=O)NC2CC2)cc1-c1ccc2[nH]ncc2c1 | 5.49% | 1.68% | 3.83% | -4.14% | -5.86% | -1.37% | -1.19% | 0.44% | 1.35% | 2.15% | 5.77% | 1.24% | 1.27% | -0.37% | 1.36% | -5.73% | -5.52% | 1.72% | 4.32% | 0.52% |
| COc1cc(/C=N/Nc2ncnc3c2cnn3C(C)C)ccc1O | 0.41% | 0.37% | 4.17% | 26.7% | 80.3% | 1.07% | 5.78% | 1.33% | 2.77% | -0.89% | 1.32% | -0.76% | -1.33% | 2.28% | 5.02% | -0.14% | 1.57% | 0.52% | 2.04% | 0.9% |
| Nc1nccc(C#Cc2cncnc2Nc2ccc(OCc3cccc(F)c3)c(Cl)c2)n1 | 11.2% | 3.04% | 7.4% | 2.92% | 5.11% | 3.59% | 14% | 2.98% | 8.39% | 1.67% | 8.86% | -0.05% | -3.04% | 6.86% | 27.5% | 4.05% | 2.05% | 1.29% | 1.16% | 0.62% |
| Cc1cc(O)cc(C)c1/C=C/c1cncc(C(=O)N(C)C)c1 | 13.7% | 1.25% | 2.49% | 3.84% | 4.23% | 4.18% | 18% | 2.2% | 9.99% | -1.4% | 1.77% | 0.83% | -0.85% | 3.09% | 2.61% | 2.55% | 0.54% | 1.21% | 2.17% | 0.03% |
